Drawing on PubChem BioAssay (EPA / NIEHS), this text covers outcome and AC50 for four compounds.

One may read the AC50 as the concentration at which the activity in the assay is half-maximal.

Each structure is given as a SMILES string. Activity calls are given as the source filed them. How the source made its calls: active means hit-call score of the fitted dose curve at least 0.9, where 1 is the maximum; inactive means score below 0.9.

Read-out in test [1]: Interleukin-1 alpha (IL1a), IL1A (gene 3552)
Put plainly: BSK_KF3CT_IL1a: BioMAP Diversity Plus: KF3CT Assay for Interleukin-1 alpha (IL1a) Biomarker Activity (AID 2283070). Conditions: primary human keratinocytes with fibroblasts; actives raise or lower the signal. In a few lines:
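Human keratinocyte plus foreskin fibroblast primary co-culture, sampled 24 h after chemical dosing. IL-1a measured by ELISA; responses fitted bidirectionally against DMSO baseline (negative control), so gain or loss of signal both count.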

Read-out in test [2]: TIMP metallopeptidase inhibitor 2 (TIMP2), TIMP2 (gene 7077)
Briefly: BSK_KF3CT_TIMP2: BioMAP Diversity Plus: KF3CT Assay for TIMP metallopeptidase inhibitor 2 (TIMP2) Biomarker Activity (AID 2283071). Conditions: primary human keratinocytes with fibroblasts; actives raise or lower the signal. Summed up:
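Cells: human keratinocytes co-cultured with foreskin fibroblasts. Treat with chemical, 24 h. Measure TIMP-2 by ELISA; fit curves bidirectionally vs DMSO baseline.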

Read-out in test [3]: C-C motif chemokine 2 (Homo sapiens) (UniProt P13500)
Briefly: BSK_KF3CT_MCP1: BioMAP Diversity Plus: KF3CT Assay for Monocyte Chemoattractant Protein 1 (MCP1/CCL2) Biomarker Activity (AID 2283073). Conditions: primary human keratinocytes with fibroblasts; actives raise or lower the signal. Summed up: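 ELISA read-out of MCP-1, 24 h post-dose, in primary human skin keratinocytes co-cultured with fibroblasts. Parallel SRB staining monitors cytotoxicity; changes fitted both directions relative to DMSO.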

Read-out in test [4]: Matrix Metallopeptidase 9 (MMP9), MMP9 (gene 4318)
Put plainly: BSK_KF3CT_MMP9: BioMAP Diversity Plus: KF3CT Assay for Matrix Metallopeptidase 9 (MMP9) Biomarker Activity (AID 2283074).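 On AC50: MMP9 protein level quantified by ELISA in the co-culture.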 Conditions: primary human keratinocytes with fibroblasts; actives raise or lower the signal. In a few lines:
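Keratinocyte plus foreskin fibroblast human primary skin co-culture was dosed with chemical and MMP-9 was quantified by ELISA 24 h later. Bidirectional curve fitting used DMSO as negative control and activity baseline.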

Read-out in test [5]: urokinase plasminogen activator (uPA), PLAU (gene 5328)
Briefly: BSK_KF3CT_uPA: BioMAP Diversity Plus: KF3CT Assay for urokinase plasminogen activator (uPA) Biomarker Activity (AID 2283075). Conditions: primary human keratinocytes with fibroblasts; actives raise or lower the signal. In a few lines: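 Human keratinocyte plus foreskin fibroblast primary co-culture exposed to chemical for 24 h. uPA levels were quantified by ELISA, and activity was fitted bidirectionally against a DMSO negative-control baseline.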

Read-out in test [6]: CD40, CD40 (gene 958)
Put plainly: BSK_LPS_CD40: BioMAP Diversity Plus: LPS Assay for CD40 Biomarker Activity (AID 2283076). Conditions: primary human HUVEC with PBMC; actives raise or lower the signal. In a few lines:
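In the LPS system of human endothelial cells with peripheral blood mononuclear cells, CD40 levels were read by ELISA 24 h post-treatment. Signal changes in either direction were fitted against the DMSO baseline, with parallel SRB protein staining.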

Read-out in test [7]: Interleukin-8 (IL8), CXCL8 (gene 3576)
Put plainly: BSK_LPS_IL8: BioMAP Diversity Plus: LPS Assay for Interleukin-8 (IL8) Biomarker Activity (AID 2283078). Conditions: primary human HUVEC with PBMC; actives raise or lower the signal. In a few lines: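 ELISA read-out of IL-8 after 24 h chemical treatment of LPS-activated endothelial/PBMC human primary co-cultures. Changes either up or down relative to DMSO; overt cytotoxicity checked by sulforhodamine B staining in parallel wells.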

Test [8] in a line: BSK_LPS_SRB: Viability Assessment in the BioMAP Diversity Plus: LPS Assay (AID 2283079).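 Further: total protein by sulforhodamine B absorbance as a cytotoxicity measure; measured one day after compound addition.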 Conditions: primary human HUVEC with PBMC. Summed up: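 SRB viability endpoint: cells fixed with 10% TCA, stained with 0.1% SRB, read at 560 nm, 24 h post-dose. HUVEC/PBMC co-culture; signal change in either direction scored relative to DMSO.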
Test [9] in a line: BSK_LPS_PGE2: BioMAP Diversity Plus: LPS Assay for Prostaglandin E2 (PGE2) Biomarker Activity (AID 2283082). Conditions: primary human HUVEC with PBMC; actives raise or lower the signal. In a few lines:
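LPS-activated HUVEC/PBMC co-culture; cmpd dosed, 24 h; PGE2 by ELISA; bidirectional fit vs DMSO; SRB (0.1%, TCA-fixed, 560 nm) in parallel plates for overt cytotox.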

Read-out in test [10]: Macrophage colony-stimulating factor (MCSF), CSF1 (gene 1435)
Briefly: BSK_LPS_MCSF: BioMAP Diversity Plus: LPS Assay for Macrophage colony-stimulating factor (MCSF) Biomarker Activity (AID 2283083). Conditions: primary human HUVEC with PBMC; actives raise or lower the signal. Summed up: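 Bidirectional fitting against DMSO was applied to M-CSF levels read by ELISA at 24 h post-dose. The system pairs human umbilical vein endothelium with peripheral blood mononuclear cells; parallel SRB staining tracked cytotoxicity.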

Read-out in test [11]: Tissue Factor, F3 (gene 2152)
Briefly: BSK_LPS_TissueFactor: BioMAP Diversity Plus: LPS Assay for Tissue Factor Biomarker Activity (AID 2283084). Conditions: primary human HUVEC with PBMC; actives raise or lower the signal. In a few lines: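 Compound was added to an endothelial cell/PBMC co-culture, and after 24 h tissue factor (CD142) was read by ELISA. Gain or loss of signal was fitted against a DMSO baseline, and parallel SRB staining (560 nm) tracked overt cytotoxicity.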

Read-out in test [12]: Tumor necrosis factor (Homo sapiens) (UniProt P01375)
Briefly: BSK_LPS_TNFa: BioMAP Diversity Plus: LPS Assay for Tumour Necrosis Factor alpha (TNFa) Biomarker Activity (AID 2283085). Conditions: primary human HUVEC with PBMC; actives raise or lower the signal. Summed up:
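Read-out is ELISA of TNFa in primary human endothelial cell–PBMC co-cultures at 24 h after compound. Activity in either direction was fitted against DMSO.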

Read-out in test [13]: Vascular cell adhesion molecule 1 (VCAM1), VCAM1 (gene 7412)
Put plainly: BSK_LPS_VCAM1: BioMAP Diversity Plus: LPS Assay for Vascular cell adhesion molecule 1 (VCAM1) Biomarker Activity (AID 2283086). Conditions: primary human HUVEC with PBMC; actives raise or lower the signal. In a few lines: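 HUVEC + PBMC co-culture, LPS system; compound 24 h; VCAM-1 by ELISA; bidirectional fit vs DMSO control; parallel SRB (0.1%, TCA-fixed, 560 nm) for cytotoxicity.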

Read-out in test [14]: CD38, CD38 (gene 952)
Put plainly: BSK_SAg_CD38: BioMAP Diversity Plus: SAg Assay for CD38 Biomarker Activity (AID 2283087). Conditions: primary human HUVEC with PBMC; actives raise or lower the signal. In a few lines: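 Human HUVEC plus PBMC co-culture stimulated with superantigen; CD38 measured by ELISA 24 h after chemical dosing. Fluorescence read-out, bidirectional fit against DMSO; cytotoxicity tracked in parallel by SRB and Alamar Blue.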

Read-out in test [15]: CD40, CD40 (gene 958)
Briefly: BSK_SAg_CD40: BioMAP Diversity Plus: SAg Assay for CD40 Biomarker Activity (AID 2283088). Conditions: primary human HUVEC with PBMC; actives raise or lower the signal. In a few lines:
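CD40 is measured by fluorescence ELISA in an endothelial/PBMC primary human co-culture at 24 h post-dose. Fitting is bidirectional, DMSO baseline. Parallel SRB staining (560 nm) flags cytotoxicity.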

Read-out in test [16]: CD69, CD69 (gene 969)
Put plainly: BSK_SAg_CD69: BioMAP Diversity Plus: SAg Assay for CD69 Biomarker Activity (AID 2283089).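 On AC50: cell surface CD69 protein quantified by ELISA with fluorescence detection.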 Conditions: primary human HUVEC with PBMC; actives raise or lower the signal. Summed up: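 ELISA, fluorescence read-out: CD69 on human umbilical vein endothelial cell + PBMC co-culture, 24 h post-dosing. Gain or loss of signal fitted bidirectionally against DMSO baseline.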

Read-out in test [17]: Transforming growth factor beta 1 (TGFb1), TGFB1 (gene 7040)
Put plainly: BSK_KF3CT_TGFb1: BioMAP Diversity Plus: KF3CT Assay for Transforming growth factor beta 1 (TGFb1) Biomarker Activity (AID 2283072). Conditions: primary human keratinocytes with fibroblasts; actives raise or lower the signal. In a few lines:
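Primary human skin cells (keratinocytes, foreskin fibroblasts) were co-cultured, exposed to test chemical and sampled at 24 h. TGF-b1 levels were measured by ELISA and fitted bidirectionally relative to DMSO.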

Read-out in test [18]: E-selectin (Homo sapiens) (UniProt P16581)
Put plainly: BSK_LPS_Eselectin: BioMAP Diversity Plus: LPS Assay for Eselectin Biomarker Activity (AID 2283077). Conditions: primary human HUVEC with PBMC; actives raise or lower the signal. Summed up: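 E-selectin ELISA on LPS-stimulated endothelial cell/PBMC co-cultures, read 24 h post-treatment; gains and losses fitted against DMSO. Parallel SRB staining (0.1% SRB after 10% TCA fixation, 560 nm) flags overt cytotoxicity.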

Read-out in test [19]: Interleukin-1 alpha (IL1a), IL1A (gene 3552)
Briefly: BSK_LPS_IL1a: BioMAP Diversity Plus: LPS Assay for Interleukin-1 alpha (IL1a) Biomarker Activity (AID 2283080). Conditions: primary human HUVEC with PBMC; actives raise or lower the signal. In a few lines: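 Readout is IL-1a level by ELISA, 24 h post-dose, fitted as gain or loss relative to DMSO. System: LPS-activated human primary co-culture of vascular endothelium and peripheral blood mononuclear cells, with parallel SRB total-protein cytotoxicity.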

Read-out in test [20]: Monocyte Chemoattractant Protein-1 (MCP1), CCL2 (gene 6347)
Put plainly: BSK_LPS_MCP1: BioMAP Diversity Plus: LPS Assay for Monocyte Chemoattractant Protein-1 (MCP1) Biomarker Activity (AID 2283081). Conditions: primary human HUVEC with PBMC; actives raise or lower the signal. In a few lines:
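Secreted MCP-1 read by ELISA at 24 h post-dosing in an LPS-activated co-culture of endothelial cells with peripheral blood mononuclear cells. Fits run in both directions, DMSO as baseline; parallel SRB staining tracks overt cytotoxicity.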

Tumor necrosis factor (Homo sapiens), sequence (P01375 whole entry, looked up): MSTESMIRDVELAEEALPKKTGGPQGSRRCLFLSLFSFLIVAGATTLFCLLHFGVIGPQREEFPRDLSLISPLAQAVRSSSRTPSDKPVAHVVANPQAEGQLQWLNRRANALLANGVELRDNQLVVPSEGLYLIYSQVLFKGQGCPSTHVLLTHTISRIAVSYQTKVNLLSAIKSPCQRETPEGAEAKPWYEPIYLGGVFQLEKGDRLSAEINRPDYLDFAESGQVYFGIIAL
E-selectin (Homo sapiens), sequence (P16581 whole entry, looked up): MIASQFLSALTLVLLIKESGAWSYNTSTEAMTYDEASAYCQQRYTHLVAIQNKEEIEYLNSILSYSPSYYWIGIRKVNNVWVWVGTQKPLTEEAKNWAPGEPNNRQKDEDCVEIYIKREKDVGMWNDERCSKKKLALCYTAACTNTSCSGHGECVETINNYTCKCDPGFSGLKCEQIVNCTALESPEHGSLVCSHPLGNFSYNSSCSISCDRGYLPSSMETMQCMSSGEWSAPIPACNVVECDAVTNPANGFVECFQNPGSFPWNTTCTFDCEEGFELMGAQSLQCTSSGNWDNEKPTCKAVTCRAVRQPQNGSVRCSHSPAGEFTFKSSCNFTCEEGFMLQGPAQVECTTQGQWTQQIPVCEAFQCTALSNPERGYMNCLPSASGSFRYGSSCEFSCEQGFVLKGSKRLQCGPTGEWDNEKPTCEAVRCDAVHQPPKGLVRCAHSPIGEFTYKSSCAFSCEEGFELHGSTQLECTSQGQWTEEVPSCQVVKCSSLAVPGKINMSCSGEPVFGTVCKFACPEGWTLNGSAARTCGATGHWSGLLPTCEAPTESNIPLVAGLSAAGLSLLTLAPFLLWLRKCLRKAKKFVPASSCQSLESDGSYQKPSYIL

As for `CCCCCCCCC(CO)CCCCCC` (centres undefined), the outcome in test [1], in test [2], in test [3], in test [4], in test [5] and in [6] was inactive. The result in test [7], in test [8], in test [9], in test [10], in [11] and in test [12] was inactive. In addition, the result in test [13], in test [14], in test [15] and in [16] was inactive.

In the case of `C=CC(=O)NC(C)(C)C`, the result in test [1], in test [2], in test [17], in test [3], in test [4] and in [6] was inactive. The outcome in [18], in test [7], in [8], in test [9], in test [10] and in test [11] was inactive. For the same compound, the result in [12], in test [13], in test [14], in test [15] and in [16] was inactive.

With `CC=C(C)C=CC=C(C)C`, the AC50 is 16 nM (active) in [1]; 20 µM (active) in test [4]; 7.42 µM (active) in [6]; 20 µM (active) in [13]; 13.7 µM (active) in test [14]; 6.97 µM (active) in test [15]. In addition, the AC50 in test [16] was 18.7 µM (active). Also, the outcome in [2], in [17], in [3], in test [7], in [8] and in [19] was inactive. Moreover, the outcome in test [20], in [9], in test [10], in test [11] and in test [12] was inactive.

Regarding `C=CCCCCCCCCC=O`, the outcome in test [1], in test [2], in test [17], in test [3], in test [4] and in test [6] was inactive. Besides, the result in test [18], in test [7], in test [8], in test [20], in test [9] and in [10] was inactive. Besides, the outcome in [11], in [12], in test [13], in test [14], in [15] and in test [16] was inactive.
